The whole screen tested about 5,500 compounds, of which about 2,000 (36%) were called active. Inconclusive results (about 18%) are left out. No stated cut-off is given here; in the data, active means normalized growth mostly below about 0.91 (no sharp cut-off); inconclusive means no clear call, values can overlap the other calls; inactive means mostly above about 0.92. The list shows a part of the results.
Assay: chemical genetic growth profiling, strain panel (AID 1159580);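 further: tested at 20 µM; growth read once vehicle control cultures reached saturation at 30 °C; 1 = growth at the plate median or of vehicle wells; lower values mean less growth of the strain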
Settings: S. cerevisiae deletion strains, growth OD

Measured: normalized growth

CC(C)=CCCC(C)[C@@H]1CC[C@]2(C)C3=C(CC[C@@]12C)C1(C)CC[C@H](O)C(C)(C)C1CC3 (some centres undefined)
inactive: locus YJL187C, strain SWE1 (second series), active compounds read low 0.995 | locus YJL187C, strain SWE1, active compounds read low 1.06 | locus YJR066W, strain TOR1, active compounds read low 0.866 | locus YKL068W, active compounds read low 1.04 | locus YKL085W, strain MDH1 (second series), active compounds read low 1.03 | locus YKL085W, strain MDH1, active compounds read low 1.03 | locus YKL160W, strain elf1, active compounds read low 1.03 | locus YKR001C, strain vps1, active compounds read low 0.979 | locus YLL001W, strain dnm1, active compounds read low 1.07 | locus YLL041C, strain sdh2, active compounds read low 1.06 | locus YLR027C, strain aat2, active compounds read low 1.07 | locus YLR039C, strain RIC1, active compounds read low 1.24 | locus YLR058C, strain SHM2, active compounds read low 0.996 | locus YLR102C, strain apc9, active compounds read low 1.05 | locus YLR113W, strain HOG1, active compounds read low 0.866 | locus YLR221C, strain rsa3, active compounds read low 1.06 | locus YLR258W, strain gsy2, active compounds read low 1.07 | locus YLR268W, strain sec22, active compounds read low 0.973 | locus YLR320W, strain mms22, active compounds read low 1.05 | locus YLR330W, strain CHS5, active compounds read low 1.06 | locus YLR342W, strain FKS1, active compounds read low 1.05 | locus YLR357W, strain rsc2, active compounds read low 1.13 | locus YLR370C, strain arc18, active compounds read low 1.07 | locus YLR371W, strain rom2, active compounds read low 1.06 | locus YLR384C, strain iki3, active compounds read low 1.07 | locus YLR418C, strain cdc73, active compounds read low 1.15 | locus YML016C, strain PPZ1, active compounds read low 1.06 | locus YML032C, strain rad52, active compounds read low 0.946 | locus YML120C, strain ndi1, active compounds read low 1.03 | locus YML124C, strain tub3, active compounds read low 1.06 | locus YMR058W, strain fet3, active compounds read low 1 | locus YMR078C, strain ctf18, active compounds read low 1.08 | locus YMR125W, strain sto1, active compounds read low 1.07 | locus YMR129W, active compounds read low 1.06 | locus YMR205C, strain PFK2, active compounds read low 1.04 | locus YMR223W, strain ubp8, active compounds read low 0.971 | locus YMR231W, strain pep5, active compounds read low 1.04 | locus YNL067W, strain RPL9B, active compounds read low 1.02 | locus YNL071W, strain lat1, active compounds read low 1.04 | locus YNL128W, strain TEP1, active compounds read low 0.996 | locus YNL183C, strain NPR1, active compounds read low 0.846 | locus YNL209W, strain ssb2, active compounds read low 1.06 | locus YNL248C, strain rpa49, active compounds read low 1.01 | locus YNL250W, strain rad50, active compounds read low 0.996 | locus YNL271C, strain bni1, active compounds read low 1.01 | locus YNL298W, strain CLA4, active compounds read low 0.917 | locus YNL307C, strain MCK1, active compounds read low 1.03 | locus YNL322C, strain KRE1 (second series), active compounds read low 1.08 | locus YNR049C, strain mso1, active compounds read low 1.08 | locus YNR052C, strain pop2, active compounds read low 0.968 | locus YOL012C, strain htz1 1.41 | locus YOR001W, strain rrp6, active compounds read low 1.02 | locus YOR061W, strain CKA2, active compounds read low 0.994 | locus YOR069W, strain VPS5, active compounds read low 1.05 | locus YOR070C, strain gyp1, active compounds read low 1.05 | locus YOR083W, strain WHI5, active compounds read low 0.994 | locus YOR106W, strain vam3, active compounds read low 0.939 | locus YOR136W, strain idh2, active compounds read low 1.02 | locus YOR144C, strain elg1, active compounds read low 1.02 | locus YOR231W, strain MKK1, active compounds read low 0.874 | locus YOR270C, strain vph1, active compounds read low 0.839 | locus YOR290C, strain snf2, active compounds read low 0.992 | locus YOR316C, strain cot1, active compounds read low 1.06 | locus YPL051W, strain arl3, active compounds read low 1.02 | locus YPL078C, strain atp4, active compounds read low 1.02 | locus YPL240C, strain hsp82, active compounds read low 1.05 | locus YPL256C, strain CLN2, active compounds read low 0.994 | locus YPR119W, strain clb2, active compounds read low 1.07 | locus YPR141C, strain kar3, active compounds read low 1.05 | locus YPR163C, strain tif3, active compounds read low 0.975 | locus YPR167C, strain met16, active compounds read low 1.03 | strain wtn01, active compounds read low 0.949
active: locus YKL009W, strain mrt4, active compounds read low 0.775 | locus YKR026C, strain gcn3, active compounds read low 1.09 [resistant] | locus YKR091W, strain srl3, active compounds read low 1.1 [resistant] | locus YLL026W, active compounds read low 1.07 [resistant] | locus YLR262C, strain YPT6 (second series), active compounds read low 0.822 | locus YMR307W, strain GAS1, active compounds read low 1.42 [resistant] | locus YNL233W, strain BNI4, active compounds read low 1.13 [resistant] | locus YOL147C, strain pex11, active compounds read low 1.1 [resistant] | locus YOR080W, strain dia2, active compounds read low 1.09 [resistant] | locus YOR184W, strain ser1, active compounds read low 0.85 | locus YOR265W, strain rbl2, active compounds read low 1.07 [resistant] | locus YPL106C, strain sse1, active compounds read low 1.26 [resistant]
